From the supplement of paper PMC10849652
The full data set covers some 7,900 targets. This sample favours those with a hit. About 0.6% of all pairs of compound and target were hits.

Columns and labels:
Assay in all cases: log2 fold change, soluble protein after heating vs DMSO (PISA); higher = thermal stabilisation; K562 cells, 10 uM, 30 min; active = over 0.2 and 3.5 SD of the protein, either way, in both replicates (recomputed)
[1] = compound: CS(=O)(=O)c1ccc(-c2cnc(N)c(C(=O)Nc3ccccc3)n2)cc1
In short: (§1)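 K562 cells at 2×10^6 cells/mL were given 10 μM compound for 30 min. Aliquots then went through 3 min of heating across 48°C-58°C, were pooled, and were extracted in PBS with 0.5% NP-40 at 4°C, and the supernatant after 21,000xg for 90 min was quantified by TMTpro 16plex LC-MS/MS with channel sums equalised. Thermal stability relative to control samples, from duplicates, is given as log2 fold change.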

crizotinib = compound: C[C@@H](Oc1cc(-c2cnn(C3CCNCC3)c2)cnc1N)c1c(Cl)ccc(F)c1Cl [crizotinib]
In short: as §1

[2] = compound: C[C@@H]1COCCN1C2=NC(=NC(=C2)C3(CC3)S(=O)(=O)C)C4=C5C=CNC5=CC=C4
In short: as §1

[3] = compound: C[C@H](C1=CC=C(C=C1)C(=O)NC2=C3C=CNC3=NC=C2)N
In short: as §1

duvelisib = compound: C[C@H](Nc1ncnc2nc[nH]c12)c1cc2cccc(Cl)c2c(=O)n1-c1ccccc1 [duvelisib]
In short: as §1

gandotinib = compound: Cc1cc(Nc2cc(CN3CCOCC3)c3nc(C)c(Cc4ccc(Cl)cc4F)n3n2)n[nH]1 [gandotinib]
In short: as §1

tozasertib = compound: Cc1cc(Nc2cc(N3CCN(C)CC3)nc(Sc3ccc(NC(=O)C4CC4)cc3)n2)n[nH]1 [tozasertib]
In short: as §1

[4] = compound: Cc1cc(SCc2sc(-c3ccc(C(F)(F)F)cc3)nc2C)ccc1OCC(=O)O
In short: as §1

doramapimod = compound: Cc1ccc(-n2nc(C(C)(C)C)cc2NC(=O)Nc2ccc(OCCN3CCOCC3)c3ccccc23)cc1 [doramapimod]
In short: as §1

ispinesib = compound: Cc1ccc(C(=O)N(CCCN)[C@@H](c2nc3cc(Cl)ccc3c(=O)n2Cc2ccccc2)C(C)C)cc1 [ispinesib]
In short: as §1

Measured: log2 fold change

PPP2R5E (UniProt Q16537)
Sequence of UniProt Q16537 (Q16537 whole entry, looked up): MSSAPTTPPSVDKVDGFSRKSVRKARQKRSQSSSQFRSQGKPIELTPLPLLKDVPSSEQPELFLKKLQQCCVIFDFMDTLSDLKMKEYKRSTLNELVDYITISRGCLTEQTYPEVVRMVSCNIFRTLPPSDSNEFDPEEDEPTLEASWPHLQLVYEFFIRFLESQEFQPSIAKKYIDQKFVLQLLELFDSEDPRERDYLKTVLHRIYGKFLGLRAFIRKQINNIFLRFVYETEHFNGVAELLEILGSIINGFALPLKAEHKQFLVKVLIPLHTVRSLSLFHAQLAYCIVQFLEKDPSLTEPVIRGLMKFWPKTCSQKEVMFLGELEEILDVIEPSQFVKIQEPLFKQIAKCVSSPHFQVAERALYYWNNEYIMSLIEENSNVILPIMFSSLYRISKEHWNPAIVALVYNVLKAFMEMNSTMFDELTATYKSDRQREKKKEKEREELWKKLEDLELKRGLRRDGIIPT
inactive: [1] -0.024 | crizotinib -0.15 | [2] 0.037 | [3] 0.105 | duvelisib 0.078 | gandotinib 0.167 | tozasertib -0.072 | [4] 0.015 | doramapimod -0.01 | ispinesib -0.024

PLEKHM2 (UniProt Q8IWE5)
inactive: [1] 0.023 | crizotinib -0.162 | [2] 0.02 | [3] -0.047 | duvelisib 0.044 | gandotinib -0.06 | tozasertib 0.144 | [4] 0.04 | doramapimod 0.064 | ispinesib -0.02

PDE4DIP isoform 4 (UniProt Q5VU43)
Sequence of UniProt Q5VU43 (Q5VU43 whole entry, looked up): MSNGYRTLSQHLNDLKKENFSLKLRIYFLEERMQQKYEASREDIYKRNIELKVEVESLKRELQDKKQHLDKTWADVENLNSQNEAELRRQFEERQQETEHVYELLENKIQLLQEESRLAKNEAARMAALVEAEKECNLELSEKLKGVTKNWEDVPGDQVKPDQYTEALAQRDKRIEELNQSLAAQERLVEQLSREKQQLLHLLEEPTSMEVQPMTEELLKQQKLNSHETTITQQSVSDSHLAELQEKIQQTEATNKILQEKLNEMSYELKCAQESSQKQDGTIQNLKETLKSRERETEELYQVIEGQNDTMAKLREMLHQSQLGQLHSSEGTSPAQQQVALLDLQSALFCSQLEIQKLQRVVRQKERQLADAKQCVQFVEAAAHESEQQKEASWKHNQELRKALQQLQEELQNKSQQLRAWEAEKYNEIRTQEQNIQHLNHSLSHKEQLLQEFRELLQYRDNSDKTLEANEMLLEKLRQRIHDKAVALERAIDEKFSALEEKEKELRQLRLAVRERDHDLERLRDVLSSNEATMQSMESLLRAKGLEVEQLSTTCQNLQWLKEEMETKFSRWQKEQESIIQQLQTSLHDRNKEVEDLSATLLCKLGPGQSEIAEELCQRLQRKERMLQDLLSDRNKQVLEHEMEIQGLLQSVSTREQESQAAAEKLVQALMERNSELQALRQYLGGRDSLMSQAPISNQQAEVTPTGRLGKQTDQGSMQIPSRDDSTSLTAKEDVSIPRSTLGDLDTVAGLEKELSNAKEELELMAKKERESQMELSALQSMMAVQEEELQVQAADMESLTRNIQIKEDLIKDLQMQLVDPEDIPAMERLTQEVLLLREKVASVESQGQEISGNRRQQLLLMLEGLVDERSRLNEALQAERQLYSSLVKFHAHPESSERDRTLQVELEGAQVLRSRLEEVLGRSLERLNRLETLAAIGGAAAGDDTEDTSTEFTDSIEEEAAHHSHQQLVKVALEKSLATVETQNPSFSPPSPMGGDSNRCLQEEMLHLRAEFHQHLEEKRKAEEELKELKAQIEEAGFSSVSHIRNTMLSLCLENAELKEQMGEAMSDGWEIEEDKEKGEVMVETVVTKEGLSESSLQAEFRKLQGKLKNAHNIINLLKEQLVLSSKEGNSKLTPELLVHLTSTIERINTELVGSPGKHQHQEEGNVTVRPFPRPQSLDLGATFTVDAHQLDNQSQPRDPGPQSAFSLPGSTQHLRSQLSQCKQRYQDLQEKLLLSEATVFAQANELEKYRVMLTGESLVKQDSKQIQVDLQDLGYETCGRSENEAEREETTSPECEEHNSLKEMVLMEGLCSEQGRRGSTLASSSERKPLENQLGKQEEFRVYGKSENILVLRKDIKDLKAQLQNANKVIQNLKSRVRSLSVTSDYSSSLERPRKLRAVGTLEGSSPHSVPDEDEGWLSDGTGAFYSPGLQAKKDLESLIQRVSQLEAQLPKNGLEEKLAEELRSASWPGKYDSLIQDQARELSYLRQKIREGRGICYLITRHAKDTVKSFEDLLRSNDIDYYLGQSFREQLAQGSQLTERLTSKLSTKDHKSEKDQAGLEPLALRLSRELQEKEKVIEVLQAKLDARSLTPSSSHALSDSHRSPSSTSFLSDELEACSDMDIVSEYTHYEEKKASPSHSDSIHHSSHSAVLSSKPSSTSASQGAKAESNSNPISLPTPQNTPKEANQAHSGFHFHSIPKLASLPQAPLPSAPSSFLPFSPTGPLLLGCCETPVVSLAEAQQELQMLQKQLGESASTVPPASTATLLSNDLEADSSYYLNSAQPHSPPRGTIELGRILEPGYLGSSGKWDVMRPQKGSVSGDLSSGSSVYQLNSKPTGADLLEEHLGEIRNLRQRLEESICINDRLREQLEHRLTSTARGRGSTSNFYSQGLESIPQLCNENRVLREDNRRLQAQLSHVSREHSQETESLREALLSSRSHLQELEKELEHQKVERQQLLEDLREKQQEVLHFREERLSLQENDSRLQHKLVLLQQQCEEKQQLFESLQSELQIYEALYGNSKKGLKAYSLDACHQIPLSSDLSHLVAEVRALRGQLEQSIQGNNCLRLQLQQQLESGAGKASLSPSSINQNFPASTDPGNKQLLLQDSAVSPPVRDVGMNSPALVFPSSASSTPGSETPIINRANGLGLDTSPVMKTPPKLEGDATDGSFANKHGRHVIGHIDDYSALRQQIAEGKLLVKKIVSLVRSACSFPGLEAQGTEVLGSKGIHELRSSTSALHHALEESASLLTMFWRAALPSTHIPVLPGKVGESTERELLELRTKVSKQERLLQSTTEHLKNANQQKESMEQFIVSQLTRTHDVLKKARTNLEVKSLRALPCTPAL
inactive: [1] -0.007 | crizotinib 0.02 | [2] 0.134 | [3] -0.002 | duvelisib 0.072 | gandotinib 0.106 | tozasertib -0.011 | [4] 0.008 | doramapimod 0.01 | ispinesib -0.073

POMP (UniProt Q9Y244)
Sequence of UniProt Q9Y244 (Q9Y244 whole entry, looked up): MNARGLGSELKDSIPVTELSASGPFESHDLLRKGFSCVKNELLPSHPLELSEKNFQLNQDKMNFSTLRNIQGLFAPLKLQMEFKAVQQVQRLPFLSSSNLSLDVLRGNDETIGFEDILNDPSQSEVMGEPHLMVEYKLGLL
inactive: [1] -0.086 | crizotinib -0.059 | [2] -0.023 | [3] -0.076 | duvelisib 0.055 | gandotinib 0.027 | tozasertib 0.001 | [4] -0.245 | doramapimod -0.143 | ispinesib 0.108

PHAX (UniProt Q9H814)
Sequence of UniProt Q9H814 (Q9H814 whole entry, looked up): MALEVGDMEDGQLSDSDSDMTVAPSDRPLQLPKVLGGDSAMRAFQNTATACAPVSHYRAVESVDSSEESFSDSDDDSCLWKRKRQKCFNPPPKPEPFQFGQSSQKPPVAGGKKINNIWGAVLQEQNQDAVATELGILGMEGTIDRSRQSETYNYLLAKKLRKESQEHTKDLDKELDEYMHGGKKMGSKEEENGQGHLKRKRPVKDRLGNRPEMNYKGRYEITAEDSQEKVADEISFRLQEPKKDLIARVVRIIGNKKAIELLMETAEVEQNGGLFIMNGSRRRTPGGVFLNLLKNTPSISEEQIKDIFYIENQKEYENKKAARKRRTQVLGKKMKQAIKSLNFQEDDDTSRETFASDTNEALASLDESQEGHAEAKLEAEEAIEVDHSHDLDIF
inactive: [1] -0.034 | crizotinib 0.097 | [2] -0.036 | [3] -0.01 | duvelisib 0.07 | gandotinib 0.035 | tozasertib 0.082 | [4] -0.062 | doramapimod -0.016 | ispinesib 0.017

PELP1 (UniProt Q8IZL8)
inactive: [1] -0.006 | crizotinib -0.012 | [2] -0.107 | [3] -0.024 | duvelisib -0.055 | gandotinib -0.282 | tozasertib -0.012 | [4] 0.111 | doramapimod 0.019 | ispinesib 0.004

PTGR2 (UniProt Q8N8N7)
inactive: [1] 0.097 | crizotinib -0.075 | [2] 0.045 | [3] 0.112 | duvelisib 0.049 | gandotinib 0.192 | tozasertib 0 | [4] -0.185 | doramapimod 0.223 | ispinesib 0.013

PSMD8 (UniProt P48556)
Sequence of UniProt P48556 (P48556 whole entry, looked up): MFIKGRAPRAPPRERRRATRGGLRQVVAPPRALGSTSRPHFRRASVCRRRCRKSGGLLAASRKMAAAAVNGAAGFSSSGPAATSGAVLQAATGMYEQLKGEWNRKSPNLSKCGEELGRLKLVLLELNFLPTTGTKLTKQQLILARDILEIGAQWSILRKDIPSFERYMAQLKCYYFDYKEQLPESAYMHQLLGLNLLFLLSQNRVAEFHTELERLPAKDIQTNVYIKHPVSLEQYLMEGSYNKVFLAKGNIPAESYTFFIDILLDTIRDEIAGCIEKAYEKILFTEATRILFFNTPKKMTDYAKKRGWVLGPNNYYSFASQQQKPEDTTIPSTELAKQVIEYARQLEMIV
inactive: [1] 0.034 | crizotinib 0.011 | [2] -0.053 | [3] 0.156 | duvelisib -0.016 | gandotinib 0.002 | tozasertib 0.008 | [4] 0.059 | doramapimod 0.028 | ispinesib 0.015

PEX13 (UniProt Q92968)
inactive: [1] -0.005 | crizotinib -0.146 | [2] 0.034 | [3] -0.047 | duvelisib 0.078 | gandotinib -0.143 | tozasertib -0.163 | [4] -0.016 | doramapimod 0.056 | ispinesib -0.026

PSMD3 (UniProt O43242)
Sequence of UniProt O43242 (O43242 whole entry, looked up): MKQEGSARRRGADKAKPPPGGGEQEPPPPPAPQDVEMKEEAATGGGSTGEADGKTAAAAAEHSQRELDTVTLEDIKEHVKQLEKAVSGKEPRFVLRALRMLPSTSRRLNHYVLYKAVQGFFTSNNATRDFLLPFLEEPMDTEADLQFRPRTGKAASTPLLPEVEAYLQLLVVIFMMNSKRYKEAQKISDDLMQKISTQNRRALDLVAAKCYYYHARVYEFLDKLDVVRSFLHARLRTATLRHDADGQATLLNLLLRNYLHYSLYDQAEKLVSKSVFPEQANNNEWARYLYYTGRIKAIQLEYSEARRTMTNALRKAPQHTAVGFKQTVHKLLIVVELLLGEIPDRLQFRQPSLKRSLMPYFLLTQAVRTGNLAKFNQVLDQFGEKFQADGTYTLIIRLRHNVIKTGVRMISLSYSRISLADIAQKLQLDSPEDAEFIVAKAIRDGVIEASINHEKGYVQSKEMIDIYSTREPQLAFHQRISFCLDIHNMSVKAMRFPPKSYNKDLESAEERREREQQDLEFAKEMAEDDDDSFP
inactive: [1] 0.058 | crizotinib 0.003 | [2] -0.003 | [3] 0.094 | duvelisib -0.028 | gandotinib 0.028 | tozasertib 0.033 | [4] 0.047 | doramapimod 0.047 | ispinesib 0.013

PPT1 (UniProt P50897)
Sequence of UniProt P50897 (P50897 whole entry, looked up): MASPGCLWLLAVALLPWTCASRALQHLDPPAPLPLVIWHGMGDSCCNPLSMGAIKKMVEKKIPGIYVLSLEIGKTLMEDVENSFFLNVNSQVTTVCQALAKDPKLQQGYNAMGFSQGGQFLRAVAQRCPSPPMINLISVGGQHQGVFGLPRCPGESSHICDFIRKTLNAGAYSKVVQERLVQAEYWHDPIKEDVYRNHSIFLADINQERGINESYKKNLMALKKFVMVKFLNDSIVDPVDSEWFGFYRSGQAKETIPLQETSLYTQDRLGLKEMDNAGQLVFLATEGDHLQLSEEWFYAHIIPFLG
active: crizotinib -0.57 | ispinesib -0.394
inactive: [1] 0.022 | [2] -0.008 | [3] -0.029 | duvelisib 0.023 | gandotinib -0.018 | tozasertib -0.012 | [4] 0.023 | doramapimod -0.004

PITRM1 isoform 2 (UniProt Q5JRX3)
inactive: [1] -0.042 | crizotinib 0.01 | [2] 0.094 | [3] -0.023 | duvelisib 0.072 | gandotinib 0.038 | tozasertib -0.029 | [4] 0 | doramapimod -0.014
active: ispinesib -0.38

PRKAA1 isoform 2 (UniProt Q13131)
inactive: [1] 0 | crizotinib -0.156 | [2] -0.007 | [3] -0.011 | duvelisib 0.055 | tozasertib -0.044 | [4] -0.036 | doramapimod -0.019 | ispinesib -0.003
active: gandotinib -0.235

QKI (UniProt Q96PU8)
Sequence of UniProt Q96PU8 (Q96PU8 whole entry, looked up): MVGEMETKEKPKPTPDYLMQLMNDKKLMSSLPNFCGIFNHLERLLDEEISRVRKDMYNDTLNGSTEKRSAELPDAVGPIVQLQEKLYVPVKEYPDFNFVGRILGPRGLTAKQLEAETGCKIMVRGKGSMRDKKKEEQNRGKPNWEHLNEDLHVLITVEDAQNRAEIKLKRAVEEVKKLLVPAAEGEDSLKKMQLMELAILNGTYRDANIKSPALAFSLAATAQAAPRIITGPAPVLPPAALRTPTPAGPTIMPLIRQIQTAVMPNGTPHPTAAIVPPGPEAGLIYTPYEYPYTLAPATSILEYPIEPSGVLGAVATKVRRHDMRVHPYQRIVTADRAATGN
inactive: [1] -0.057 | crizotinib 0.075 | [2] 0.046 | [3] -0.079 | duvelisib 0.032 | gandotinib -0.093 | tozasertib 0.027 | [4] 0.034 | doramapimod 0 | ispinesib -0.034

PCNT (UniProt O95613)
inactive: [1] 0.119 | crizotinib 0.023 | [2] 0.09 | [3] 0.153 | duvelisib -0.003 | gandotinib 0.06 | tozasertib 0.032 | [4] -0.006 | doramapimod -0.023 | ispinesib -0.099
